This is an account of results in the supplement of paper PMC11732987, “Enantioselective OTUD7B fragment discovery through chemoproteomics screening and high-throughput optimisation” (Communications Chemistry, 2025).

Values without a mark were called inactive.

UniProt Q6GQQ9, sequence (Q6GQQ9 whole entry): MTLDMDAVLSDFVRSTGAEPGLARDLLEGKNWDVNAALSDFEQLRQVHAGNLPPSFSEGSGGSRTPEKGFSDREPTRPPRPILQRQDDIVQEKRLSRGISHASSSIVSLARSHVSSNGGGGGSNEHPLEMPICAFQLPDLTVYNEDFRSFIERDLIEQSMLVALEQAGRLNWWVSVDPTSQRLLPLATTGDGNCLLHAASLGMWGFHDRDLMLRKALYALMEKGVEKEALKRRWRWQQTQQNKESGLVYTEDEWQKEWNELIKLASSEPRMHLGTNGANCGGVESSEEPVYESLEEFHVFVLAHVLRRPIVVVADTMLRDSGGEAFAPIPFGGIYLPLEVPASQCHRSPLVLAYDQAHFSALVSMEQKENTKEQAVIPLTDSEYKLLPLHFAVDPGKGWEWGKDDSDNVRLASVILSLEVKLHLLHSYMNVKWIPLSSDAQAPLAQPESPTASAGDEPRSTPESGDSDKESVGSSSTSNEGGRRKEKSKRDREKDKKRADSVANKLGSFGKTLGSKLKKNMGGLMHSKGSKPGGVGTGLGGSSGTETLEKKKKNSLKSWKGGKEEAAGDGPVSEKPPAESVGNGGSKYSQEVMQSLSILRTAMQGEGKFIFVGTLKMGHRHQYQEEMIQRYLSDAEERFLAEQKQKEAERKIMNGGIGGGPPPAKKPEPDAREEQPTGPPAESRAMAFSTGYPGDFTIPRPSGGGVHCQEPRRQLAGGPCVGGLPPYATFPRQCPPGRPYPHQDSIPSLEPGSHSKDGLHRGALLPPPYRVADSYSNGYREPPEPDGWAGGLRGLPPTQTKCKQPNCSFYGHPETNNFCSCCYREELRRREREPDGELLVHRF
UniProt Q96JH7, sequence (Q96JH7 whole entry): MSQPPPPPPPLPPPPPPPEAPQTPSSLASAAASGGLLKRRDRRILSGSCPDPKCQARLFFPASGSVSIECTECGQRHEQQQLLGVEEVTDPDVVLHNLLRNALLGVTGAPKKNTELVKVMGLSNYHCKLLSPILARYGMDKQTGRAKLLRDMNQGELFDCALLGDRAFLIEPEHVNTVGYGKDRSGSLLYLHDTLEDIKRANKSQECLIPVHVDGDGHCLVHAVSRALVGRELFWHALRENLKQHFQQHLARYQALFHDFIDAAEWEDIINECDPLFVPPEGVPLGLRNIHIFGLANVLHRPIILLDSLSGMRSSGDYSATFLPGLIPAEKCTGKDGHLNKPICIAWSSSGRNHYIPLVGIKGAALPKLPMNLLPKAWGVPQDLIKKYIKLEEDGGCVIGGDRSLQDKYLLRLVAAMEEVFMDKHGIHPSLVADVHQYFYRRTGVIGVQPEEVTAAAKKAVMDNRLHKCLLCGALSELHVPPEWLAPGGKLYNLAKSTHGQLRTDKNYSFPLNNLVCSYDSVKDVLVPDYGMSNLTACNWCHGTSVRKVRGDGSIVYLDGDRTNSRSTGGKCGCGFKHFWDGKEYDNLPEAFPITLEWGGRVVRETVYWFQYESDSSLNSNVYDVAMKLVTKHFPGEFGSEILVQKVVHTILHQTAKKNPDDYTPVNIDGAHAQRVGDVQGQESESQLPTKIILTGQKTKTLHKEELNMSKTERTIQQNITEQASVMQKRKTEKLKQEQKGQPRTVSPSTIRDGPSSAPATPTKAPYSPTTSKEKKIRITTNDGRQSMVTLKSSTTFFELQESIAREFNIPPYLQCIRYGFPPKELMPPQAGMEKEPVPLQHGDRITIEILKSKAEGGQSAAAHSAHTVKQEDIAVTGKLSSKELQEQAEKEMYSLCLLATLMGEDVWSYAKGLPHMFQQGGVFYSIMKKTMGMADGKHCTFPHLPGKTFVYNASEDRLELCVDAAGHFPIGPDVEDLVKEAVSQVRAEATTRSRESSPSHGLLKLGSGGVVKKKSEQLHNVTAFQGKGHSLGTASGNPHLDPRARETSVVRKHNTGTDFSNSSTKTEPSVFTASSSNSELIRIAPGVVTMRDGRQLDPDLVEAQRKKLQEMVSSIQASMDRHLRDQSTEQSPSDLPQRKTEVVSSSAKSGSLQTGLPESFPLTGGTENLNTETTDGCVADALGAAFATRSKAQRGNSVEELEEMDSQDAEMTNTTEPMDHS
UniProt Q9H9J4, sequence (Q9H9J4 whole entry): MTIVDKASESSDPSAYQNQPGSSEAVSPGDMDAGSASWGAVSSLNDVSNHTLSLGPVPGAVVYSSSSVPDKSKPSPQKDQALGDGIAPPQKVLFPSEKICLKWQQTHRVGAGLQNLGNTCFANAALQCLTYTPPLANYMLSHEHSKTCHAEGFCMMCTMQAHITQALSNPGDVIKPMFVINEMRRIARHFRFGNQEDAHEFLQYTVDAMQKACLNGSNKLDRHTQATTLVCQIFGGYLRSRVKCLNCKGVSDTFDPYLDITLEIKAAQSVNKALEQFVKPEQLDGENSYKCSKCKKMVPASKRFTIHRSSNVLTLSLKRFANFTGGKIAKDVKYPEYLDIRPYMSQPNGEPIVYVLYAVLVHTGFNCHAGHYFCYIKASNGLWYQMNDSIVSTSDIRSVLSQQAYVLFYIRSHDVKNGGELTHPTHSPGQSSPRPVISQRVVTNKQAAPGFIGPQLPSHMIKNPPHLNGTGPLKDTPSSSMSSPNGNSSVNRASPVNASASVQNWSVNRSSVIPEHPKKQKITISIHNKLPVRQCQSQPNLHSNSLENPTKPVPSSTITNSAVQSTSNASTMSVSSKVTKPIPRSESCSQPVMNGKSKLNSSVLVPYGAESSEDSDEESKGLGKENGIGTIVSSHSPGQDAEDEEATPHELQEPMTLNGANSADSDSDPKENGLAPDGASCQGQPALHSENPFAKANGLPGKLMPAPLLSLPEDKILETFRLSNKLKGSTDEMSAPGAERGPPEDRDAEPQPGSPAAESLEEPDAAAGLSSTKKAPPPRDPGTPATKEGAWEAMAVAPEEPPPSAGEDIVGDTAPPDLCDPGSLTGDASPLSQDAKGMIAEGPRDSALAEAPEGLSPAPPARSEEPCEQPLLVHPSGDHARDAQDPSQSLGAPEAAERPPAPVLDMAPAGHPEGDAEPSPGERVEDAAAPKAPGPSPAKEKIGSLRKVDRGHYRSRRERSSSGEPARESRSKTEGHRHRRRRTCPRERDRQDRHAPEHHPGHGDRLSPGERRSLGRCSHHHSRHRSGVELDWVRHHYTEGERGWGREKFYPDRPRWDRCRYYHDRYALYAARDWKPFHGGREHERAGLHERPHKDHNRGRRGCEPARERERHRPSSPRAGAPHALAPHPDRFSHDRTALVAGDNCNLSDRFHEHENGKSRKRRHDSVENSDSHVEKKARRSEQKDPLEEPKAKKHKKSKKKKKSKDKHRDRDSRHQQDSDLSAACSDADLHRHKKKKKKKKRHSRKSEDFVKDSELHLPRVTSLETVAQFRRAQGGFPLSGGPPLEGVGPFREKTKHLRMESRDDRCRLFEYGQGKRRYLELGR
UniProt Q9Y5T5, sequence (Q9Y5T5 whole entry, looked up): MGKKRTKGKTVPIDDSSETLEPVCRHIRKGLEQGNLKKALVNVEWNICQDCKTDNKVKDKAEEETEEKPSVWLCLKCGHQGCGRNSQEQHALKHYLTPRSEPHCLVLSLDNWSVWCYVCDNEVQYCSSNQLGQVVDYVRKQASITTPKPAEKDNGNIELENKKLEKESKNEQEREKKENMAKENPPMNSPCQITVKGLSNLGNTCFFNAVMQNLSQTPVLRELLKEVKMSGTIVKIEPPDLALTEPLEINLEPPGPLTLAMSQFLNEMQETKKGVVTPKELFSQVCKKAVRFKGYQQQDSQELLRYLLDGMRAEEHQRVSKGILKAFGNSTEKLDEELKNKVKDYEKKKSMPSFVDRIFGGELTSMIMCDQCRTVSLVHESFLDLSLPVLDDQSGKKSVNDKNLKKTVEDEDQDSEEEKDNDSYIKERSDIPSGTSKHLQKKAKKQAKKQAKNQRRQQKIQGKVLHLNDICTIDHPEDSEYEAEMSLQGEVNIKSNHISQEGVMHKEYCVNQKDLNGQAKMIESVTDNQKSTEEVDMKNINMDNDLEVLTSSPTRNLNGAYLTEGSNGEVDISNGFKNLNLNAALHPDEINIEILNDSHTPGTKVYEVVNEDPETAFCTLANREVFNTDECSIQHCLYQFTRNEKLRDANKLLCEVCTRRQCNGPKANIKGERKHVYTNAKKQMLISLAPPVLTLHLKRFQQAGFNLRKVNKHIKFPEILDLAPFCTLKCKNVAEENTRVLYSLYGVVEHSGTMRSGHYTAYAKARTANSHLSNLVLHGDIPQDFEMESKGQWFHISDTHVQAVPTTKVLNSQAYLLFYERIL
UniProt O15372, sequence (O15372 whole entry): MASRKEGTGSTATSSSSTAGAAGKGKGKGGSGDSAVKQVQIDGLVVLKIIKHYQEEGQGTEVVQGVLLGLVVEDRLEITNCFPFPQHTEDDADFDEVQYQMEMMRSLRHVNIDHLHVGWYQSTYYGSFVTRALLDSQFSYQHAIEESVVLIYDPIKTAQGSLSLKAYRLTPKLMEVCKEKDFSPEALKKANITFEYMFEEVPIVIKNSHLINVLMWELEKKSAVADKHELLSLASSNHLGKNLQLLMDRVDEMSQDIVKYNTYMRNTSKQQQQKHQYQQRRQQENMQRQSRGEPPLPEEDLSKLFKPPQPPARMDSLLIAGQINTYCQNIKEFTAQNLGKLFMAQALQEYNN
UniProt P51665, sequence (P51665 whole entry): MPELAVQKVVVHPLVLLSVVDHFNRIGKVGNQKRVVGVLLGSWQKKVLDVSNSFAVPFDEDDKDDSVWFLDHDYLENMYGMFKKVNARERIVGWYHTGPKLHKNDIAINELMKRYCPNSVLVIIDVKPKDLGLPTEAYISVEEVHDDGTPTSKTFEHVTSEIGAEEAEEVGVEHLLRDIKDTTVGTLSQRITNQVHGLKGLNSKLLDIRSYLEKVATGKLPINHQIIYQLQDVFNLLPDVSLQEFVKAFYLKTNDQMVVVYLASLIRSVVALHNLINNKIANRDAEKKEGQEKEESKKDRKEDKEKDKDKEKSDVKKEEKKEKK

Compound in the first assay: ClCC(=O)NC1(CCCC1)C#N
As to the kind of experiment: log2 ratio of Biotin-Ahx-Ub-VS probe labelling (compound/DMSO); higher = less target engagement, active = hit call of the paper (q ≤ 0.05, log2 ratio ≤ -1). Particulars: compound concentration: 50uM; treatment time: 3 h. The procedure: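 Round 2 competitive ABPP in HEK293T lysate. Compounds were tested at 50 and 200 µM for 3 h, followed by Biotin-Ahx-Ub-VS enrichment and diaPASEF LC-MS/MS. Values are the average log2 ratio (compound/DMSO) from an unpaired t-test (n=3 treated, n=26 DMSO).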
For the target FAM105A (UniProt Q9NUU6), the “log2 ratio of Biotin-Ahx-Ub-VS probe labelling” value (“log2 ratio” below) was -0.0646.
As to EIF3H (UniProt O15372), the “log2 ratio” value was -0.0689.
Consider USP15 (UniProt Q9Y4E8), for which the “log2 ratio” value is -0.194.
In the case of USP4 (UniProt Q13107), the “log2 ratio” value is -0.0435.
For USP16 (UniProt Q9Y5T5), the “log2 ratio” value is -0.176.
As to USP34 (UniProt Q70CQ2), the “log2 ratio” value was -0.504.
Consider UCHL1 (UniProt P09936), for which the “log2 ratio” value is -0.205.
On the same count and under the same terms, as for USP28 (UniProt Q96RU2), the figure is 0.02; as for USP10 (UniProt Q14694), -0.0318; as for UCHL5 (UniProt Q9Y5K5), -0.245.
Turning to USP54 (UniProt Q70EL1), the “log2 ratio” value was -0.959.
PSMD7 (UniProt P51665): the “log2 ratio” value was -1.2.
Same read-out and setting: as for OTUD7B (UniProt Q6GQQ9), the figure is -1.16 (active); as for USP38 (UniProt Q8NB14), -0.219; as for MINDY4 (UniProt Q4G0A6), -0.742.
Regarding USP42 (UniProt Q9H9J4), the “log2 ratio” value is -0.155.
As for VCPIP1 (UniProt Q96JH7), the “log2 ratio” value was -0.312.
On to USP46 (UniProt P62068), for which the “log2 ratio” value is -0.274.
As to USP19 (UniProt O94966), the “log2 ratio” value was -0.227.
On the same count and under the same terms, with ATXN3 (UniProt P54252) the figure was -0.261.

The assay is the same for the next values; noted with them: compound concentration: 200uM; treatment time: 3 h.
Turning to FAM105A (UniProt Q9NUU6), the “log2 ratio” value was 0.0452.
Turning to EIF3H (UniProt O15372), the “log2 ratio” value was 0.0852.
The same measure, in the same setting: with USP15 (UniProt Q9Y4E8) the figure was -0.0271; with USP4 (UniProt Q13107), -0.588.
With USP16 (UniProt Q9Y5T5), the “log2 ratio” value was -0.253.
USP34 (UniProt Q70CQ2): the “log2 ratio” value is -0.364.
As to UCHL1 (UniProt P09936), the “log2 ratio” value is -0.155.
As for USP28 (UniProt Q96RU2), the “log2 ratio” value was -0.257.
The same measure, in the same setting: as for USP10 (UniProt Q14694), the figure is -0.0398; as for UCHL5 (UniProt Q9Y5K5), -0.19.
As to USP54 (UniProt Q70EL1), the “log2 ratio” value is -2.5 (active).
The same measure, in the same setting: as for PSMD7 (UniProt P51665), the figure is -0.91.
On the same count and under the same terms, as for OTUD7B (UniProt Q6GQQ9), the figure is -3.09 (active); as for USP38 (UniProt Q8NB14), -0.177.
With MINDY4 (UniProt Q4G0A6), the “log2 ratio” value is 0.517.
Consider USP42 (UniProt Q9H9J4), for which the “log2 ratio” value was -0.0948.
As to VCPIP1 (UniProt Q96JH7), the “log2 ratio” value is -0.217.
Turning to USP46 (UniProt P62068), the “log2 ratio” value was -0.249.
With USP19 (UniProt O94966), the “log2 ratio” value was -0.0992.
Consider ATXN3 (UniProt P54252), for which the “log2 ratio” value is 0.039.
